Shown are actives, neighbours in structure and some others; about 0.97% of the full set was active somewhere.
S1P3 antag – antagonists of human S1P3 receptor; inhibition, % at 4.98 µM; Q99500; CHO S1P3 NFAT-BLA reporter, FRET fluorescence, antagonist mode; 0.27% of 170,000 active;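 active = inhibition above the plate cutoff, the mean inhibition of test wells on that plate plus 3 SD, cut at about 28% in these data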;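 note: cells challenged with S1P at its EC80 of 0.8 µM; blue over green emission ratio from cleaved BLA substrate after 4 h stimulation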
Target sequence (Q99500 whole entry, looked up): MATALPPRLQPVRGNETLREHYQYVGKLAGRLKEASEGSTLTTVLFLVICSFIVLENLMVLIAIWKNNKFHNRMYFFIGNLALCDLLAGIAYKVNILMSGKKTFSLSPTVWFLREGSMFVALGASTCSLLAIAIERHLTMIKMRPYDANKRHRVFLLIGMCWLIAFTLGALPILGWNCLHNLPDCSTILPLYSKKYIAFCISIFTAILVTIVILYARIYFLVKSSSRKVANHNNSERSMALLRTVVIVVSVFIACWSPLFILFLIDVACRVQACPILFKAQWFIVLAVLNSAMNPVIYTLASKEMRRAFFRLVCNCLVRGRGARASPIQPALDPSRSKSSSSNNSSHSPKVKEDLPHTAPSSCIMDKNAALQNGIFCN
Hsp70 activator – transcriptional activators of Hsp70; HeLa Hsp70 promoter luciferase reporter, luminescence; scaled: vehicle 0, proteasome-inhibitor control 100%; activation, % at 10 µM; 0.04% of 200,000 active;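 active = activation above the mean across all tested compounds plus 3 SD, cutoff set per campaign, cut at about 5.5% in these data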
AI-2 QS modul – modulates the Vibrio harveyi AI-2 quorum sensing system; Vibrio harveyi JMH597 AI-2 luminescence/OD600 ratio, 9 h; stronger effect = lower value; strain lacks LuxN and CqsS sensors; 0 = neutral-control median; activity change, % at 7.5 µM; 0.4% of 300,000 active; AID 2094; in the data active = activity change below about -75%, passing the limit was not always enough; inconclusive = no clear call, values can overlap the other calls;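 note: luminescence divided by OD600 gain over 9 h not by final OD600 alone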
S1P4 antagonist – blocks the human S1P4 receptor; O95977; S1P4-expressing cells, antagonist mode, reporter read-out; inhibition, % at 4.98 µM; 0.26% of 220,000 active; AID 1510; in the data active = inhibition above about 29%
S1P4 agonist – activates the human S1P4 receptor; O95977; S1P4-expressing cell line, agonist reporter assay; activation, % at 4.98 µM; 0.35% of 220,000 active; in the data active = activation above about 11%
Numbers stand for hits; i = inactive; ? = inconclusive; nt = not tested or not shown.

SMILES | S1P3 antag | Hsp70 activator | AI-2 QS modul | S1P4 antagonist | S1P4 agonist
O=S1(=O)N=C(N/N=C/c2ccccn2)c2ccccc21 | i | i | -86 | i | i
CC1=CC(=C(C#N)c2nc3ccccc3s2)C=C(C)N1Cc1ccco1 | 56.2 | i | i | i | i
COc1ccc(C(=O)NCC(=O)N/N=C/c2ccc(C)o2)cc1OC | nt | nt | i | nt | nt
O=C(Nc1ccc(S(=O)(=O)Nc2ccccc2)cc1)C1COc2ccccc2O1 (stereo not drawn) | nt | i | i | i | i
Oc1c(CN2CCCCC2)cc(Br)c2cccnc12 | i | i | -87.4 | i | i
C/C(CCC12CC3CC(CC(C3)C1)C2)=N\NC(N)=S | nt | i | i | i | i
CCOc1ccc(NS(=O)(=O)c2ccc(C(=O)NCCCN3CCCC3=O)cc2)cc1 | nt | nt | i | nt | nt
O=C(/C=C/c1ccco1)NCc1ccc2c(c1)OCO2 | i | i | -77.0 | i | i
COc1cc2ccccc2cc1C(=O)N1CC(C)CC(C)C1 (stereo not drawn) | nt | nt | i | nt | nt
Nc1ncn([C@@H]2O[C@H](CO)[C@@H](O)[C@H]2O)c(=O)n1 | nt | nt | -87 | nt | nt
CN(Cc1cc(=O)n2ccsc2n1)c1ccccc1 | i | i | i | i | i
C/C=C/C(=O)OCC(=O)Nc1ccc(C)c(S(=O)(=O)N(C)C)c1 | i | i | i | i | i
CS(=O)(=O)c1ccc2nc(NC(=O)CCC(=O)c3cccs3)sc2c1 | i | i | -95.7 | i | i
NC(=O)c1cc2ccccc2oc1=NCc1ccccc1 | nt | i | i | i | i
COC(=O)c1cc(C(=O)c2ccc(C(C)(C)C)cc2)c[nH]1 | i | i | -85.3 | i | i
OCCC1CN(Cc2cccnc2)CCN1CCc1ccccc1 (stereo not drawn) | i | i | i | i | i
CC(C)(C)N(Cc1ccccc1)C(=O)COC(=O)c1ccccc1SCC(=O)N1CCCC1 | nt | nt | i | nt | nt
CCc1ccc(NCc2nc(-c3ccccc3)no2)cc1 | i | i | -96 | i | i
N#Cc1cnn2c(-c3ccc(Cl)cc3Cl)ccnc12 | i | i | i | i | i
CCC(C)NC(=O)C1CCC(CNS(=O)(=O)c2ccc3c(c2)N(C(C)=O)CCO3)CC1 (stereo not drawn) | nt | nt | i | nt | nt
Cc1[nH]c2ccccc2c1Cc1nnc(SCC(N)=O)o1 | 82 | i | i | i | i
O=C(NNC(=S)NC(=O)c1cccc([N+](=O)[O-])c1)c1ccc(Br)cc1 | nt | nt | -211.8 | nt | nt
O=C(N/N=C/c1ccco1)C1CC1c1ccccc1 (stereo not drawn) | i | i | -86 | i | i
Cc1ccc(C(=O)O/N=C(\N)Cc2cccs2)c(Cl)c1 | nt | nt | -89 | nt | nt
CSC1=NCCN1C(=O)Cc1ccc(Cl)cc1 | 66.5 | i | i | i | i
SMILES | S1P3 antag | Hsp70 activator | AI-2 QS modul | S1P4 antagonist | S1P4 agonist
CC(=O)c1ccc(S(=O)(=O)N(C)CCCC(=O)N(C)Cc2c(F)cccc2Cl)cc1 | nt | nt | i | nt | nt
CC1C/C(=C\c2cccnc2)C(=O)/C(=C/c2cccnc2)C1 (stereo not drawn) | i | 110.0 | nt | i | i
CC1(c2ccc(OC(F)F)cc2)NC(=O)N(CC(=O)Nc2ccc(F)cc2)C1=O (stereo not drawn) | nt | nt | -93.7 | nt | nt
Fc1ccccc1-c1nc(NCCCN2CCOCC2)c2ccccc2n1 | i | i | i | i | i
O=C(CNC(=O)c1ccccc1)OCc1cccc([N+](=O)[O-])c1 | i | i | i | i | i
O=C(Cn1cnc2ccccc2c1=O)Nc1ccc2c(c1)OCO2 | i | i | i | i | i
O=C(Oc1c(CN2CCOCC2)cc(Cl)c2cccnc12)c1ccccc1 | i | i | i | i | i
COc1ccc(NS(=O)(=O)c2cccc(C(=O)NC3CCN(Cc4ccccc4)CC3)c2)cc1 | nt | nt | i | nt | nt
O=C(/C=C/c1ccncc1)c1ccc(NC(=O)c2ccccc2F)cc1 | i | i | nt | 37.4 | i
CSc1ccccc1OCc1cc(C(=O)N2CCc3[nH]cnc3C2c2ccccn2)no1 (stereo not drawn) | nt | nt | i | nt | nt
c1ccc(Nc2cc(Nc3ccccc3)[nH]n2)cc1 | i | i | -88.1 | i | i
CCOc1ccccc1OCC(=O)Nc1nc2ccccc2[nH]1 | i | i | i | i | i
Nc1nonc1-n1nnc(C(=O)N/N=C/c2cc(Br)ccc2O)c1CNc1ccccc1 | nt | nt | i | nt | nt
Nc1ccc2c(c1)Cc1cc([N+](=O)[O-])ccc1-2 | 52 | i | i | i | i
CCOc1ccc(C2C(C(=O)c3ccco3)=C(O)C(=O)N2CCCn2ccnc2)cc1OC (stereo not drawn) | nt | nt | i | nt | nt
CO[C@H]1C=CO[C@@]2(C)Oc3c(C)c(O)c4c(O)c(c5c(nc6cc(C)ccn65)c4c3C2=O)NC(=O)C(C)=CC=C[C@H](C)[C@H](O)[C@@H](C)[C@@H](O)[C@@H](C)[C@H](OC(C)=O)[C@@H]1C | i | i | -219 | i | i
CCOC(=O)c1cc2ccc3ccccc3c2oc1=O | nt | nt | i | nt | nt
Cc1[nH]c(-c2ccccn2)nc(=S)c1Cl | i | nt | -88.2 | i | i
O=C1OCC2=C1C(c1ccc(F)cc1)c1cc3c(cc1N2)OCCO3 (stereo not drawn) | 35 | i | nt | i | i
Cc1cccc(NC(=S)N/N=C/c2ccc([N+](=O)[O-])s2)c1 | nt | i | -212.1 | i | i
CCN(CC)C(=O)c1[nH]cnc1C(=O)N[C@@H](Cc1ccccc1)C(=O)OC(C)(C)C | nt | nt | i | nt | nt
CCn1c(CNc2ccccc2Cl)nnc1SCC(=O)NCc1ccccc1 | 69.5 | i | i | i | i
O=C(Nc1nnc(-c2ccc(Cl)s2)o1)C1CC1 | i | i | i | i | i
CCOC(=O)C1C(=O)N(C(=O)c2ccc(OC)cc2)CC1c1ccccc1 (stereo not drawn) | i | i | i | i | i
COc1ccc(-c2cc(C(F)(F)F)nc(S(=O)(=O)CCCC(=O)Nc3cccnc3Cl)n2)cc1OC | i | i | nt | 29 | i
SMILES | S1P3 antag | Hsp70 activator | AI-2 QS modul | S1P4 antagonist | S1P4 agonist
COc1ccc(C(=S)Nc2ccc(C)cc2)cc1 | nt | i | i | i | i
CC(C)c1ccc(NS(=O)(=O)c2ccc(Cl)nc2)cc1 | i | i | -92 | i | i
O=C(Nc1ccccc1)C(Cl)C(=O)c1ccccc1 (stereo not drawn) | nt | nt | -82 | nt | nt
O=S(=O)(c1ccc(NC(=S)NCc2ccco2)cc1)N1CCCCC1 | i | nt | -88.0 | i | i
COc1cccc(CN2CCC(n3nccc3NC(=O)CCCc3ccccc3)CC2)c1 | nt | nt | -81.1 | nt | nt
CC1(C)Cc2c(cnn2-c2ccc(F)cc2)C(NC(=O)CCc2ccncc2)C1 (stereo not drawn) | nt | nt | i | nt | nt
N#Cc1nc(-c2ccccc2F)oc1NCc1cccc2c1OCO2 | i | i | -87.0 | i | i
COc1ccc(Br)cc1CN1CCN(C(=O)c2cccc(F)c2)CC1 | nt | nt | i | nt | nt
O=C(COC(=O)c1cccc(C(F)(F)F)c1)NCc1ccc(Cl)cc1 | i | i | i | i | i
O=C(N/N=C/c1c[nH]c2ccccc12)c1cc(-c2ccc3ccccc3c2)n[nH]1 | i | i | -78.7 | i | i
Cc1cc(C)n2nc(CC(=O)NNC(=O)c3ccccc3Cl)nc2n1 | nt | nt | i | nt | nt
Nc1nonc1C(=O)N/N=C/c1cc(Br)ccc1O | i | i | -88.7 | i | i
COc1ccc(NC(=O)c2cccnn2)cc1 | nt | nt | i | nt | nt
CS(=O)(=O)Nc1cccc(C2=NN(C(=O)c3cccc([N+](=O)[O-])c3)C(c3cccs3)C2)c1 (stereo not drawn) | nt | nt | i | nt | nt
CCCCOC(=O)Oc1ccc2c(=O)c(Oc3cccc(C)c3)coc2c1 | i | i | -76.9 | i | i
NS(=O)(=O)c1cccc(NS(=O)(=O)c2ccc3ccccc3c2)c1 | nt | nt | -97 | nt | nt
Cc1ccccc1CC1(CO)CCCN(C(=O)c2ccccc2Cl)C1 (stereo not drawn) | i | i | i | i | i
CCc1ccc(C(=O)COC(=O)c2n[nH]c3ccccc23)cc1 | i | i | -78.4 | i | i
Oc1c(CN2CCc3ccccc3C2)cc(Cl)c2cccnc12 | i | i | -88.6 | i | i
